Excitability data for 40 molecules are collected here from the supplement of paper PMC9950053.

Where a name gives a salt, the structure may show the parent alone.

The experiment relates to Danio rerio larvae (5 dpf). Nature of the experiment: excitability (activity period 17 minus period 16, 1-s interval sound) minus DMSO control (percentage points); higher = more acoustic excitability than DMSO larvae. The conditions noted are these: 10 µM; exposure time: 3 h pre-incubation + 3 h imaging. The protocol: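 Wild-type 5 dpf zebrafish larvae (n=48 per drug, 96-well plates, 28.5 °C) were exposed to Tocris FDA-approved library compounds at 10 µM (0.1% DMSO) for 3 h before and 3 h during imaging. Images were taken every 6 s during visual (moving coloured lines) and acoustic stimuli, and larvae were tracked with the DeepLabCut-based Z-LaP Tracker. Each behavioural measure is the treated-group mean minus the DMSO vehicle control mean (n=844), in percentage points. This mapping covers compounds with 4-character plate codes.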
As for `OCCN(CCO)c1nc(N2CCCCC2)c2nc(N(CCO)CCO)nc(N3CCCCC3)c2n1` [Dipyridamole], the excitability was -2.85.

Regarding `Nc1nc(F)nc2c1ncn2[C@@H]1O[C@H](CO)[C@@H](O)[C@@H]1O` [Fludarabine], the excitability came out at 1.97.

As to `C[C@]12CCC(=O)C=C1CC[C@@H]1[C@@H]2[C@@H](O)C[C@@]2(C)[C@H]1CC[C@]2(O)C(=O)CO` [Hydrocortisone], the excitability was 3.96.

For `CCCCc1nc(Cl)c(CO)n1Cc1ccc(-c2ccccc2-c2nnn[nH]2)cc1` [Losartan potassium], the excitability came out at 6.79.

For the molecule `CC(C)(C#N)c1cc(Cn2cncn2)cc(C(C)(C)C#N)c1` [Anastrozole], the excitability amounted to 3.43.

In the case of `COc1cc2nc(N3CCN(C(=O)c4ccco4)CC3)nc(N)c2cc1OC` [Prazosin hydrochloride], the excitability came to 16.4.

On to `CC(C)n1c(/C=C/C(O)CC(O)CC(=O)O)c(-c2ccc(F)cc2)c2ccccc21` (stereo not given) [Fluvastatin sodium], for which the excitability was 3.75.

As for `COc1ccc([C@@H]2Sc3ccccc3N(CCN(C)C)C(=O)[C@@H]2OC(C)=O)cc1` [Diltiazem hydrochloride], the excitability was found to be 1.06.

As for `N[C@@H]1[C@H]2CN(c3nc4c(cc3F)c(=O)c(C(=O)O)cn4-c3ccc(F)cc3F)C[C@@H]12` [Trovafloxacin mesylate], the excitability was 12.2.

For the molecule `C[C@H]1C[C@@H]2[C@H]([C@@H](O)C[C@@]3(C)[C@H]2CC[C@]3(O)C(=O)CO)[C@@]2(C)C=CC(=O)C=C12` [Methylprednisolone], the excitability turned out to be 1.52.

As for `CC(=O)O[C@H]1C(=O)[C@@]2(C)[C@H]([C@H](OC(=O)c3ccccc3)[C@]3(O)C[C@H](OC(=O)[C@H](O)[C@@H](NC(=O)c4ccccc4)c4ccccc4)C(C)=C1C3(C)C)[C@]1(OC(C)=O)CO[C@@H]1C[C@@H]2O` [Taxol], the excitability stood at 2.27.

Consider `CCCN(CCC)S(=O)(=O)c1ccc(C(=O)O)cc1` [Probenecid], for which the excitability amounted to 5.41.

Take `CCOc1cc(CC(=O)N[C@@H](CC(C)C)c2ccccc2N2CCCCC2)ccc1C(=O)O` [Repaglinide]: the excitability was determined as 9.5.

Regarding `Nc1cc(N2CCCCC2)nc(N)[n+]1[O-]` [Minoxidil], the excitability was 0.502.

`CCN(Cc1ccncc1)C(=O)C(CO)c1ccccc1` (stereo not given) [Tropicamide]: the excitability is -2.02.

As to `O=C1CCc2cc(OCCCCc3nnnn3C3CCCCC3)ccc2N1` [Cilostazol], the excitability worked out at 9.2.

Regarding `CCc1c2c(nc3ccc(OC(=O)N4CCC(N5CCCCC5)CC4)cc13)-c1cc3c(c(=O)n1C2)COC(=O)[C@]3(O)CC`, the excitability was 8.99.

On to `COc1cc(Nc2c(C#N)cnc3cc(OCCCN4CCN(C)CC4)c(OC)cc23)c(Cl)cc1Cl` [Bosutinib], for which the excitability stood at 7.41.

As for `CCCCNc1cc(C(=O)O)cc(S(N)(=O)=O)c1Oc1ccccc1` [Bumetanide], the excitability worked out at 7.06.

For the molecule `CC(C)(C)NC(=O)[C@@H]1C[C@@H]2CCCC[C@@H]2CN1C[C@@H](O)[C@H](Cc1ccccc1)NC(=O)[C@H](CC(N)=O)NC(=O)c1ccc2ccccc2n1` [Saquinavir mesylate], the excitability turned out to be 7.09.

As to `C[C@H](Cc1cc2c(c(C(N)=O)c1)N(CCCO)CC2)NCCOc1ccccc1OCC(F)(F)F` [Silodosin], the excitability worked out at 22.6.

For the molecule `Nc1nc2c(ncn2COCCO)c(=O)[nH]1` [Acyclovir], the excitability was determined as 3.35.

As for `CCC(C)(C)C(=O)O[C@H]1C[C@@H](C)C=C2C=C[C@H](C)[C@H](CC[C@@H]3C[C@@H](O)CC(=O)O3)[C@H]21` [Simvastatin], the excitability was determined as 10.2.

`CN(C)CCC[C@@]1(c2ccc(F)cc2)OCc2cc(C#N)ccc21` [Escitalopram oxalate]: the excitability turned out to be 14.5.

With `C=CC(=O)N1CCC[C@@H](n2nc(-c3ccc(Oc4ccccc4)cc3)c3c(N)ncnc32)C1` [Ibrutinib], the excitability was -1.71.

As for `CCc1ccc(CCOc2ccc(CC3SC(=O)NC3=O)cc2)nc1` (stereo not given) [Pioglitazone hydrochloride], the excitability turned out to be 9.48.

For `CC(C)c1ccc2oc3nc(N)c(C(=O)O)cc3c(=O)c2c1` [Amlexanox], the excitability turned out to be 5.26.

With `CN(CCOc1ccc(NS(C)(=O)=O)cc1)CCc1ccc(NS(C)(=O)=O)cc1` [Dofetilide], the excitability turned out to be 6.73.

Turning to `O=C(NCC1CCCCN1)c1cc(OCC(F)(F)F)ccc1OCC(F)(F)F` (stereo not given) [Flecainide acetate], the excitability stood at 6.31.

As for `CC(C)c1nc(CN(C)C(=O)N[C@H](C(=O)N[C@@H](Cc2ccccc2)C[C@H](O)[C@H](Cc2ccccc2)NC(=O)OCc2cncs2)C(C)C)cs1` [Ritonavir], the excitability turned out to be 8.43.

On to `CCCCCOC(=O)Nc1nc(=O)n([C@@H]2O[C@H](C)[C@@H](O)[C@H]2O)cc1F` [Capecitabine], for which the excitability was 6.07.

For the molecule `C=C1[C@H](CO)[C@@H](O)C[C@@H]1n1cnc2c(=O)[nH]c(N)nc21` [Entecavir], the excitability was -0.589.

Take `CC(=O)Oc1ccccc1C(=O)O` [Aspirin]: the excitability stood at 10.3.

In the case of `C[C@]12CC[C@@H]3c4ccc(O)cc4C[C@@H](CCCCCCCCC[S+]([O-])CCCC(F)(F)C(F)(F)F)[C@H]3[C@@H]1CC[C@@H]2O` (stereo not given in full), the excitability turned out to be 3.06.

In the case of `CCCCCCCCc1ccc(CCC(N)(CO)CO)cc1`, the excitability came out at 14.6.

As to `Nc1ncn([C@H]2C[C@H](O)[C@@H](CO)O2)c(=O)n1` [Decitabine], the excitability is 8.23.

Take `CN1CC2c3ccccc3Oc3ccc(Cl)cc3C2C1` (stereo not given) [Asenapine maleate]: the excitability stood at 14.2.

As for `CCOC(=O)C1=C(C)NC(C)=C(C(=O)OC)C1c1cccc(Cl)c1Cl` (stereo not given) [Felodipine], the excitability was -10.3.

With `COc1cc2nc(N3CCN(C(=O)C4COc5ccccc5O4)CC3)nc(N)c2cc1OC` (stereo not given) [Doxazosin mesylate], the excitability stood at 21.8.

Consider `CC[C@H](C)C(=O)O[C@H]1C[C@@H](C)C=C2C=C[C@H](C)[C@H](CC[C@@H]3C[C@@H](O)CC(=O)O3)[C@H]21` [Lovastatin], for which the excitability turned out to be 15.
